From the OligoGym collection

Target: EPHX1
Test: pooled miR-30 sensor sort-seq; sequence = guide strand
Details: shRNA
Note: reference of the scale not given here.

Sequence | sensor-assay potency score (higher = more potent)
TTCTCCTTGTAGAAGCGCTGGG | -0.596
AAAACTCGTAGAAAGAGCCGGG | 0.199
TTGGAGTTGAAGCCATAGTGGA | -0.99
TCGTCCAGGGAGAACTTCCTTT | -1.04
TAGGAATAGGAGATGAGCTTTG | -0.367
TCATGCTTCTGGGTCATCCAGC | -0.602
AAAGTTTCCTCTTTGTCCCGGG | 0.0687
ATCAGCTTGTAAAAGATCCTGG | -0.191
TTCAATCTTAGTCTTGAAGTGA | -0.0669
TAAAACTCGTAGAAAGAGCCGG | -0.339
TTGTCCCGGGAGATGAACCAGT | -1.24
TCTTAGTCTTGAAGTGAGGGTA | 0.435
TCAATCTTAGTCTTGAAGTGAG | -0.441
TTGTAAAAGATCCTGGCGGTGG | -0.0602
TTCAAAAACGTGCTCATCGCTC | -0.238
TTGGTCAGCAGGTCGTCCAGGG | -0.558
TCTCCTTGTAGAAGCGCTGGGA | -0.317
TTGTCCAGTAGAGCATGACGTT | -1.4
TCATCTGACGTTTCCACCTTGA | -0.126
TGGATCTCCTCATCTGACGTTT | -0.892
AACTTCTCTAGAATATAGGCAG | -0.342

Target: EPHX2
Test: as above
Details: shRNA

Sequence | sensor-assay potency score (higher = more potent)
TTCCATGCAATATTCTTCTATT | -0.473
TGGTTCTTGGAAGTAGAGCTGG | -0.725
TTTTATGGAGAAATTCTTGGGG | 0.765
TGCAATATTCTTCTATTTCGGG | -0.612
TTTATGGAGAAATTCTTGGGGA | 0.378
TTTCTGGAAAGCATCATTCAGA | -0.533
TATCAGGAAGTCAAAGTGCATC | -1.33
AACTGCTGCACATAGAACTGGA | -0.354
TCGCTTGCTCTGAAGAGGCTTT | -0.734
TTTCTGGCTGAAATCGCCTTGT | -0.617
TCCAAGAATACCAACTCTCGGG | -1.01
TAGAACTGGATTTCCTCCTCAG | 0.253
TTGGATTGCAAGAGGTCGGCAG | -0.532
TTCTTTTATGGAGAAATTCTTG | -0.837
TCTCCTTACATAACACTTCCAT | -0.551
TTAGAGGACCTCTGAAACCAGA | -0.75
TTTGATACTCTCCAAAGGGGAC | -0.915
TCTCTCAGCACGGTCGTCCAGC | -0.771
TTCAGCTCACACATCAGCTGGG | 0.39
